Source: PubChem BioAssay
Shown are actives, neighbours in structure and some others; about 4.7% of the full set was active somewhere.
HSF-1 act: increases HSF-1 driven luciferase reporter signal; NIH3T3-HGL HSF-1 luciferase reporter, MG132, 8 h; 100% = twice DMSO control signal; activation, % at 9 µM; 300,000 tested, 1.7% active; AID 504408;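 active means mean replicate activation of at least 50% with a set share of replicates each reaching 50%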;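 further: 0% = median of the neutral control wells and 100% = twice that signal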
EBV LMP1 NFkB: reduces LMP1-driven NF-kappaB luciferase signal. inhibition, % at 12.5 µM. LMP1-induced NF-kappaB luciferase reporter cells, luminescence. 350,000 tested, 0.69% active. AID 504558; in the data active means inhibition above about 41%;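 further: 0% = neutral control wells and 100% = reference inhibitor control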
HSF1 inh: HSF1 inhibition; NIH3T3-HGL HSE-luciferase, MG132-induced, luminescence 8 h; hits give low values; activity change, negative = inhibition, % at 7.5 µM (by protocol); 300,000 tested, 0.77% active; AID 2098;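 active means more than half of replicate wells show activity change below -50%, luminescence cut by over half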;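 further: luciferase reports HSF-1 transcriptional activity via heat shock element; 0% = median of DMSO wells and -100% = zero luminescence signal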
TWEAK-Fn14 inh: TWEAK-Fn14 signaling inhibition; inhibition, % at 10 µM; TWEAK-stimulated Fn14 reporter cells, luciferase luminescence, 8 h; AID 1159606; 360,000 tested, 2% active; in the data active means inhibition above about 50%
HSP90 refold inh: blocks HSP90-mediated luciferase refolding in reticulocyte lysate; Rabbit reticulocyte lysate, luciferase refolding luminescence, 3 h; inhibition, % at 5.6 µM; 290,000 tested, 0.91% active;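 active means inhibition above the screen-wide mean plus 3 SD, computed separately per campaign, cut at about 16% in these data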;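 further: 0% = DMSO wells and 100% = 60 µM geldanamycin wells; inhibitors lower the luminescence because luciferase stays unfolded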
TROY signal inh: TROY signaling inhibition | Q293 LMP1-TROYcd NF-kB luciferase reporter, 4 h | inhibition, % at 10 µM | 360,000 tested, 0.98% active;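 active means compounds whose plate-normalised and pattern-corrected inhibition of the luciferase reporter signal at the single screening dose is 50% or more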
An asterisk follows results filed as active; ? = inconclusive; nt = no result given.

SMILES	HSF-1 act	EBV LMP1 NFkB	HSF1 inh	TWEAK-Fn14 inh	HSP90 refold inh	TROY signal inh
OC[C@@H]1CN(Cc2cccc(C(F)(F)F)c2)C[C@H](n2cnc3c(NCc4ccncc4)ncnc32)O1	nt	nt	nt	-10.4	nt	0.7
Cn1c(NCc2ccco2)nc2c1c(=O)n(Cc1ccc(Cl)c(Cl)c1)c(=O)n2C	13.2	19.2	11.0	50.1*	-0.5	29.2
CC1(C(=O)Nc2ccc(F)cc2F)CCN1C(=O)Cc1ccccc1 (stereo not given)	nt	nt	nt	15.8	nt	-0.1
COc1ccc(S(=O)(=O)N2CCC(C(=O)N[C@@H](C)C(=O)NCc3cccnc3)CC2)cc1	nt	-5.2	nt	-3.4	nt	-12.2
CC(C)CC(=O)Nc1ccc2c(c1)oc1ccccc12	61.7*	-69.7	32.3	-18.6	-0.7	-103.6
CC(C)(C)OC(=O)NCc1ccc(CNC(=O)c2[nH]cnc2C(=O)NC2CCN(C(=O)OC(C)(C)C)CC2)cc1	nt	4.8	nt	56.6*	nt	47.6
COC1=C(Nc2ccc(O)cc2)C(=O)c2ccccc2C1=O	33.8	0.8	12.0	-4.6	-2.3	-17.9
CCCCc1ccc(S(=O)(=O)NC(=O)C2(C)CCN2C(=O)c2cccc(F)c2)cc1 (stereo not given)	nt	nt	nt	2.5	nt	5.7
CC(C)[C@@H](C(=O)N[C@@H](CCc1ccc(O)cc1)C(=O)O)N(C)C(=O)[C@H](CO)NC(=O)[C@@H](O)[C@H](N)CCCCCCCCl	nt	nt	nt	15.6	nt	-0.5
N#Cc1ccc(-c2csc(NNC(=O)c3ccc(Br)cc3)n2)cc1	-23.9	54.8*	-12.5	-7.8	1.2	0.6
Cc1ccc(C(=O)Nc2ccccc2Oc2ccccc2)o1	-11.6	-3.7	-2.3	-21.3	1.8	-6.8
CCOC(=O)c1c(C)[nH]c(C(=O)Cn2nnc(-c3ccccc3)n2)c1C	-13.4	4.4	-7.2	8.5	-4.1	4.1
O=C(NCC(O)c1nc2ccccc2[nH]1)c1cc([N+](=O)[O-])ccc1F (stereo not given)	nt	nt	nt	-19.8	nt	-4.0
CCOC(=O)c1c(-c2ccc(C)o2)csc1NC(=O)CN1CCCCC1	17.5	2.3	4.1	54.3*	2.8	9.2
CCOC(=O)C1CCCN(C(=O)c2ccc(SC(F)(F)F)cc2)CC1 (stereo not given)	nt	nt	nt	3.8	nt	5.2
O=CNc1cc(-c2ccoc2)cn2c(-c3ccc(F)cc3)cnc12	nt	nt	nt	7.2	nt	3.0
CN(C)CCNC(=O)c1cccc(-c2cc(NC=O)c3ncc(-c4cccc(C(F)(F)F)c4)n3c2)c1	nt	nt	nt	-191.9	nt	-3.1
COc1ccc(/C=N\NC(=O)c2ccccc2OC)cc1COc1ccccc1C	4.5	3.4	4.5	11.0	6.1	22.9
O=C(NCc1ccc(F)cc1F)[C@@H]1CCCN1C(=O)[C@@H]1CCCN1	nt	nt	nt	13.5	nt	9.4
Nc1c(C(=O)c2ccccc2)sc2snc(SCC(=O)c3ccccc3)c12	111.0*	14.5	51.1	-7.0	0.7	-16.6
COc1ccc(S(=O)(=O)N2CCCC(C(=O)NCC3CCCO3)C2)cc1C (stereo not given)	19.7	-1.3	5.2	92.8*	3.2	-7.4
Nc1c(S(=O)(=O)c2ccccc2)c2nc3ccccc3nc2n1/N=C/c1cccc(O)c1	26.0	-16.6	8.1	73.2*	5.2	16.4
CC(=O)c1cccc(-c2ccnc3c2CC(C(=O)Nc2ccc(F)c(Cl)c2)O3)c1 (stereo not given)	nt	nt	nt	33.0	nt	35.0
COC(=O)c1ccc2nc(Nc3nc4c(F)cc(F)cc4s3)sc2c1	-90.1	20.8	-87.8*	104.9*	77.3*	91.9*
Cc1ccc(/C=C/C(=O)c2c(C)cc(C)[nH]c2=O)cc1	12.9	32.2	5.5	86.0*	4.4	37.4
SMILES	HSF-1 act	EBV LMP1 NFkB	HSF1 inh	TWEAK-Fn14 inh	HSP90 refold inh	TROY signal inh
CC(C)(C)c1ccc(CC(=O)N2CCC2(C)C(=O)NCc2ccc3c(c2)OCO3)cc1 (stereo not given)	nt	nt	nt	-14.7	nt	1.6
CC1(C)OC(=O)C2=C(C[C@@H](C3CCCCC3)O[C@@H]2c2ccc(F)cc2)O1	nt	nt	nt	-3.3	nt	-3.2
CC(=O)C1=CCC(c2ccc(Cl)cc2)N(S(=O)(=O)c2ccccc2)C1 (stereo not given)	nt	nt	nt	15.8	nt	8.2
Cn1c2ccccc2c2ncn(CCC3=CCCCC3)c(=O)c21	61.0*	-17.9	36.5	-5.2	6.4	-50.0
C=CCn1c(CSCc2ccc(C)cc2)nnc1SCC(=O)NCc1ccccc1	11.2	-1.8	7.1	73.9*	0.8	nt
COc1cc(C2NC(=O)NC(C)=C2C(=O)OCC2CCCO2)ccc1O (stereo not given)	-90.2	5.1	-86.8*	-30.8	1.9	8.6
COc1cccc(CNC(=O)[C@@H]2CCCN2C(=O)[C@H]2CCCCN2C(=O)c2cccc(Cl)c2)c1	nt	nt	nt	-16.8	nt	3.8
COc1ccc(-c2ccc3c(c2)S(=O)(=O)c2cccc(C(=O)NCc4cc(C)oc4C(F)(F)F)c2C3=O)cc1OC	nt	86.1*	nt	-49.1	nt	-2.9
Cc1cc(N2CCN(C(=O)c3[nH]c(C(F)(F)F)nc3-c3ccccc3)CC2)c2ccccc2n1	nt	nt	nt	26.4	nt	17.2
Cc1ccc(CNC(=O)c2ccc(N3CCC4(CC3)CC(c3ccccc3)=NO4)c([N+](=O)[O-])c2)cc1	-11.6	77.8*	1.3	-3.4	8.4	11.8
COc1cccc(-c2noc(-c3cccs3)n2)c1	53.8*	-67.5	23.1	30.1	-4.5	-48.8
COc1ccc(NC(=O)C2(C)CCN2C2Cc3ccccc3C2)cc1OC (stereo not given)	nt	nt	nt	17.3	nt	12.6
Cc1cc(N2CCOCC2)ccc1/C=C1\SC(=O)N(C(C)C)C1=O	78.3*	-54.1	45.2	49.2	5.4	25.6
Cc1cccc(NC(=O)COc2ccc(Br)cc2/C=N/O)c1	106.9*	-3.2	64.6	-0.5	-4.5	-6.7
CCOc1ccc(CNc2ccc(N3CCN(Cc4ccccc4)CC3)cc2)cc1	?	4.3	9.5	24.1	-3.5	11.8
Cc1cccc(-c2ocnc2C(=O)Nc2ncc(C)s2)c1	nt	1.8	nt	15.9	nt	-3.0
O=C1C(=Cc2ccc(Cl)cc2)CCc2ccccc21	nt	nt	nt	70.5*	nt	53.8*
CCCNC(=O)c1noc2c1CCc1cc(OC)ccc1-2	66.7*	1.4	17.6	-3.3	10.9	-40.0
CCCCn1c(N)nc2ccccc21	-76.6	-12.3	-71.2*	3.7	0.8	-0.7
Cc1ccc(C(=O)Nc2cccc(C(F)(F)F)c2)cc1NC(=O)c1nccn1C	-13.6	7.0	-7.9	-49.3	nt	-6.6
